Assay results: PubChem BioAssay (Tox21)
Where “and” joins values, the source holds several entries; their conditions need not be identical. Equal entries are not always repeated. Calls of active or inactive are those of the source. Unless noted, calls come from the whole dose curve; as a rule, active = well fitted curve in the direction sought with a large enough effect in the repeat runs; inconclusive = weak or mixed curves; inactive = no such curve, though single readings can be large; an effect the other way counts as inactive or inconclusive.

How the values were obtained:
[1] = qHTS assay to identify small molecule antagonists of the glucocorticoid receptor (GR) signaling pathway - cell viability counter screen (AID 720693); note: nearly all actives have a fitted effect of over 55% in size; note: potency is the fitted concentration of half-maximal effect
[2] = qHTS assay for identifying genotoxic compounds that show differential cytotoxicity against isogenic chicken DT40 cell lines with known DNA damage response pathways - Rev3 mutant cell line (AID 743014); note: nearly all actives have a fitted effect of over 55% in size; note: potency is the fitted concentration of half-maximal effect
[3] = qHTS assay for identifying genotoxic compounds that show differential cytotoxicity against isogenic chicken DT40 cell lines with known DNA damage response pathways - Rad54/Ku70 mutant cell line (AID 743015); note: nearly all actives have a fitted effect of over 60% in size; note: potency is the fitted concentration of half-maximal effect
[4] = qHTS assay to identify small molecule antagonists of the androgen receptor (AR) signaling pathway - cell viability counter screen (AID 743033; note: nearly all actives have a fitted effect of over 45% in size; note: potency is the fitted concentration of half-maximal effect)
[5] = qHTS assay to identify small molecule antagonists of the androgen receptor (AR) signaling pathway using the MDA cell line - cell viability counter screen (AID 743041; note: nearly all actives have a fitted effect of over 45% in size; note: potency is the fitted concentration of half-maximal effect)
In short: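 MDA-kb2 AR-luc human breast carcinoma cells (MMTV-luciferase, AR/GR responsive) were treated with compounds plus R1881 agonist for 16 h at 37 °C. Viability was read as CellTiter-Fluor fluorescence in the same wells as the reporter assay.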

[6] = tested on: thyroid hormone receptor (rat, GH3 cells); assay: qHTS assay to identify small molecule agonists of the thyroid receptor (TR) signaling pathway (AID 743066; calls by dose curve)
[7] = qHTS assay to identify small molecule antagonists of the estrogen receptor alpha (ER-alpha) signaling pathway - cell viability counter screen (AID 743074; calls by dose curve; note: nearly all actives have a fitted effect of over 45% in size; note: potency is the fitted concentration of half-maximal effect)
[8] = qHTS assay to identify small molecule antagonists of the estrogen receptor alpha (ER-alpha) signaling pathway using the BG1 cell line - cell viability counter screen (AID 743081);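 note: compound given together with 17beta-estradiol as the ER stimulus; nearly all actives have a fitted effect of over 45% in size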
Aromatase (Homo sapiens) = Aromatase (Homo sapiens) (UniProt P11511); assay: qHTS assay to identify aromatase inhibitors (AID 743083); note: nearly all actives have a fitted effect of over 55% in size; note: potency is the fitted concentration of half-maximal effect
[9] = qHTS assay to identify aromatase inhibitors - cell viability counter screen (AID 743084);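 note: cells stimulated with testosterone during compound exposure; nearly all actives have a fitted effect of over 55% in size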; note: potency is the fitted concentration of half-maximal effect
[10] = qHTS assay to identify small molecule antagonists of the thyroid receptor (TR) signaling pathway - cell viability counter screen (AID 743064); note: nearly all actives have a fitted effect of over 50% in size; note: potency is the fitted concentration of half-maximal effect
In short: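 In rat pituitary GH3.TRE-Luc reporter cells co-exposed to compound and 1 nM T3 for 23.5 h, cytotoxicity was assessed with CellTiter-Fluor in the same wells, read by fluorescence.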

[11] = qHTS assay to identify small molecule antagonists of the thyroid receptor (TR) signaling pathway (AID 743065); note: nearly all actives have a fitted effect of over 55% in size; note: potency is the fitted concentration of half-maximal effect
In short: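 GH3.TRE-Luc rat pituitary cells carrying two TR response elements driving luciferase were plated for 4 h, given compound plus 1 nM T3 (final), and incubated 23.5 h at 37 C. ONE-Glo luminescence measured reporter inhibition; CellTiter-Fluor fluorescence tracked cytotoxicity.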

[12] = molecular target: Estrogen receptor (Homo sapiens) (UniProt P03372); assay: qHTS assay to identify small molecule antagonists of the estrogen receptor alpha (ER-alpha) signaling pathway (AID 743069; active = well fitted curve in the direction sought with a large enough effect in the signal ratio in the repeat runs, not every such curve was filed as active; inconclusive = weak or mixed curves, or effect the other way; inactive = no such curve, though single readings can be large or run the other way; the % refers to the signal ratio; note: potency is the fitted concentration of half-maximal effect)
In short: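 HEK293 cells stably carrying an ER-alpha-UAS-bla beta-lactamase reporter were pre-cultured overnight in 2% charcoal-stripped FBS medium. Test compounds in DMSO were added together with 17beta-estradiol for 18 hr at 37C. Read-out was fluorescence after 2 hr with LiveBLAzer B/G FRET substrate at room temperature.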

[13] = molecular target: Estrogen receptor (Homo sapiens) (UniProt P03372); assay: qHTS assay to identify small molecule agonists of the estrogen receptor alpha (ER-alpha) signaling pathway (AID 743075; calls by dose curve; note: potency is the fitted concentration of half-maximal effect)
[14] = molecular target: Estrogen receptor (Homo sapiens) (UniProt P03372); assay: qHTS assay to identify small molecule agonists of the estrogen receptor alpha (ER-alpha) signaling pathway using the BG1 cell line (AID 743079); details: BG1Luc4E2 cells, ERE-luciferase agonist, 22 h; activation: at 70.3 µM (top of the series); note: nearly all actives have a fitted effect of over 20% in size; note: potency is the fitted concentration of half-maximal effect
[15] = qHTS assay to identify small molecule antagonists of the estrogen receptor alpha (ER-alpha) signaling pathway using the BG1 cell line (AID 743080; calls by dose curve;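 note: BG1 cells stimulated with 17beta-estradiol alongside compound; nearly all actives have a fitted effect of over 25% in size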); details: BG1Luc4E2 ERE-luciferase antagonist mode, luminescence; activity change, negative = inhibition: at 70.3 µM (top of the series)
In short: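 Endogenous full-length ER-alpha in BG1-Luc-4E2 cells drives a stably integrated 4×ERE luciferase gene; compounds were tested against 17beta-estradiol over 21.5 h, with luminescence and multiplexed viability fluorescence recorded.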

[16] = molecular target: Androgen receptor (Homo sapiens) (UniProt P10275); assay: qHTS assay to identify small molecule antagonists of the androgen receptor (AR) signaling pathway (AID 743035; active = well fitted inhibition curve with a large enough effect in the signal ratio in the repeat runs, not every such curve was filed as active; inconclusive = weak or mixed curves, or effect the other way; inactive = no such curve, though single readings can be large or run the other way; the % refers to the signal ratio)
In short: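 Cell line: GeneBLAzer AR-UAS-bla GripTite (HEK293). Stimulus: R1881 added after compound. Exposure: 16 h, 37C, 5% CO2. Readout: LiveBLAzer B/G FRET fluorescence after 2 h at room temperature.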

[17] = molecular target: Androgen receptor (Homo sapiens) (UniProt P10275); assay: qHTS assay to identify small molecule agonists of the androgen receptor (AR) signaling pathway using the MDA cell line (AID 743040; note: nearly all actives have a fitted effect of over 20% in size)
In short: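 MDA-kb2 breast carcinoma cells stably carrying an MMTV-driven luciferase reporter (AR- and GR-responsive) were seeded and held 5 h at 37C, 0% CO2, then exposed to compounds in DMSO for 16 h. Luminescence was read 30 min after ONE-Glo addition.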

[18] = molecular target: Androgen receptor (Homo sapiens) (UniProt P10275); assay: qHTS assay to identify small molecule antagonists of the androgen receptor (AR) signaling pathway using the MDA cell line (AID 743042; note: nearly all actives have a fitted effect of over 55% in size)
In short: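 MDA-kb2 cells (human breast carcinoma, stably carrying an MMTV-luciferase reporter responsive to AR and GR) were plated at 3,000 cells/well and preincubated 5 hr at 37C, then given compound plus R1881 agonist for 16 h. ONE-Glo luminescence was read.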

[19] = qHTS assay for identifying genotoxic compounds that show differential cytotoxicity against isogenic chicken DT40 cell lines with known DNA damage response pathways - wild type cell line (AID 743012); note: nearly all actives have a fitted effect of over 60% in size; note: potency is the fitted concentration of half-maximal effect
In short: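 Quantitative HTS on parental DT40 cells: 40 h compound treatment at 37 C/5% CO2, with viability then determined by CellTiter-Glo luminescence. Values serve as the DNA repair-proficient reference for differential cytotoxicity.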

Measured: Potency

Chain of Estrogen receptor (Homo sapiens) (P03372 whole entry, looked up): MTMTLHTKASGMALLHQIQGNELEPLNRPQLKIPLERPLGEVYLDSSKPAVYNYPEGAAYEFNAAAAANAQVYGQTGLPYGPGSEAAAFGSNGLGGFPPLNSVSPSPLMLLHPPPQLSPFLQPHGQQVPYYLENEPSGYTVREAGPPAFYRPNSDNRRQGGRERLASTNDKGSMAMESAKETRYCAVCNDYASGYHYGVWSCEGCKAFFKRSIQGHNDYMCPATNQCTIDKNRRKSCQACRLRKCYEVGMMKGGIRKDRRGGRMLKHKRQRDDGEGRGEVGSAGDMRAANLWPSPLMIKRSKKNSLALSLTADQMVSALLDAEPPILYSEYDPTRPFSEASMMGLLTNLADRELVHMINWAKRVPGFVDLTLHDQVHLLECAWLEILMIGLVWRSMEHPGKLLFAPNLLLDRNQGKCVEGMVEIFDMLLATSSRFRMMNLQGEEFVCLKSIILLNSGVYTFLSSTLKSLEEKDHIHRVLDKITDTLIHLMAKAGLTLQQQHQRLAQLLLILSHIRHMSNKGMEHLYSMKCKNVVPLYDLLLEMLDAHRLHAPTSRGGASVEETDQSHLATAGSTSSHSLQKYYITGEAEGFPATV
Chain of Androgen receptor (Homo sapiens) (P10275 whole entry, looked up): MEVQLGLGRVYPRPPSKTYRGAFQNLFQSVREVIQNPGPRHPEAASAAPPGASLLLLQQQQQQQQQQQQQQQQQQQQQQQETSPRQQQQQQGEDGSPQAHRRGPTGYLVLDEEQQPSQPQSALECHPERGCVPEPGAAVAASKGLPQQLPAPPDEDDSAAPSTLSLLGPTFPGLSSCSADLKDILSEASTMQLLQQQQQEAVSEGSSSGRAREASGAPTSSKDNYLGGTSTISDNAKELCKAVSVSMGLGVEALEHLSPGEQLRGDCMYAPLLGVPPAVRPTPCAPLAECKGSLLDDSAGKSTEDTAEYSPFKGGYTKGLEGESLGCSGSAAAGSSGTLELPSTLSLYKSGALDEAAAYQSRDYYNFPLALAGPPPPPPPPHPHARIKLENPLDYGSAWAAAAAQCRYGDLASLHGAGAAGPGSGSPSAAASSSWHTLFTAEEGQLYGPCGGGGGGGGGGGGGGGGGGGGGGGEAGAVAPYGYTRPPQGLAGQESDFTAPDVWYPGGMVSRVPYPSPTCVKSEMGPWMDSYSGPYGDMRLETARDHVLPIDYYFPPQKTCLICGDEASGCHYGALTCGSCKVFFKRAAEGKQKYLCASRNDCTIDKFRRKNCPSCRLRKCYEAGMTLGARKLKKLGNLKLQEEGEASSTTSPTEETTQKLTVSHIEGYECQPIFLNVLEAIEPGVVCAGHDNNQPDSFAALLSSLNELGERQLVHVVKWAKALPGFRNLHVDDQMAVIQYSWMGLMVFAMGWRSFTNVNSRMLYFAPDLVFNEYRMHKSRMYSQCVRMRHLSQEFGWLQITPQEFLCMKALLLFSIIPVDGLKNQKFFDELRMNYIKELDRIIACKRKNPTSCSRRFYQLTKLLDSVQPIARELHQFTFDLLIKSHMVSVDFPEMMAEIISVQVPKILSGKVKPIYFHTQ
Chain of Aromatase (Homo sapiens) (P11511 whole entry, looked up): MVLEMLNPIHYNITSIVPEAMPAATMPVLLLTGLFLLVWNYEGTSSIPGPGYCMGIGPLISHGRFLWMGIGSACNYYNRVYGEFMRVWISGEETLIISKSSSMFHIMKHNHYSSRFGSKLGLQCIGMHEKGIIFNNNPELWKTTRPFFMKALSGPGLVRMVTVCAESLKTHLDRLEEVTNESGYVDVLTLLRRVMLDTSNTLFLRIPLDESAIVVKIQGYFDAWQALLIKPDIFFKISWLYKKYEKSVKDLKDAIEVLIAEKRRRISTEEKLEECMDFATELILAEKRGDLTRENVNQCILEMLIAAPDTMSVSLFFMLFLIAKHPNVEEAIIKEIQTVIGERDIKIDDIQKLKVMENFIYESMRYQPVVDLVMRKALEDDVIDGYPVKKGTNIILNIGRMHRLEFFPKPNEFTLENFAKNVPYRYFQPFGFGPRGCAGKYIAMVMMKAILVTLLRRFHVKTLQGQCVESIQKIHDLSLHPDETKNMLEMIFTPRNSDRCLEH

Clc1ccc(C(c2ccccc2Cl)C(Cl)Cl)cc1 (stereo not drawn)
inactive: [1] | [4] | [5] | [6] | [7] | [8] | Aromatase (Homo sapiens) | [9]
active: [2] 29.8 µM and 48.6 µM | [3] 26.6 µM and 43.3 µM

C(=C/c1ccccc1)/c1ccccc1
inactive: [1] | [2] | [3] | [4] | [5] | [10] | [11] | [6] | [12] | [7] | [13] | [14] | [15] | [8] | Aromatase (Homo sapiens) | [9]

C[C@@H]1CC[C@H]2C(C)(C)[C@H]3C[C@@]12CC[C@@]3(C)O
active: [11] 54.4 µM
inactive: [1] | [2] | [3] | [4] | [16] | [17] | [5] | [18] | [6] | [12] | [7] | [13] | [14] | [8] | Aromatase (Homo sapiens) | [9]

O=Cc1ccc(F)cc1
active: [2] 19.3 µM | [3] 19.3 µM
inactive: [1] | [4] | [16] | [17] | [5] | [18] | [10] | [11] | [6] | [12] | [7] | [13] | [14] | [15] | [8] | Aromatase (Homo sapiens) | [9]

CNC(=O)c1cc(Oc2ccc(NC(=O)Nc3ccc(Cl)c(C(F)(F)F)c3)cc2)ccn1
active: [1] 19 µM | [2] 5.31 µM | [3] 5.31 µM | [4] 16.9 µM | [5] 16.8 µM | [10] 9.44 µM | [11] 5.96 µM | [12] 6.01 µM [inconclusive] | [7] 21.3 µM | Aromatase (Homo sapiens) 11.9 µM | [9] 23.7 µM
inactive: [13]

CSc1c(Cl)c(Cl)c(Cl)c(Cl)c1Cl
inactive: [1] | [19] | [3] | [4] | [5] | [8] | Aromatase (Homo sapiens) | [9]

c1cc2c3c(c1)ccc1cccc(c13)C2
inactive: [1] | [19] | [5] | [6] | [7] | [8] | Aromatase (Homo sapiens) | [9]

C=CCCCCCCC=C
inactive: [1] | [19] | [3] | [5] | [10] | [11] | [6] | [7] | [8] | Aromatase (Homo sapiens) | [9]

Cc1occc1SSc1ccoc1C
active: [2] 19.3 µM | [3] 15.4 µM | [11] 68.6 µM | Aromatase (Homo sapiens) 30.6 µM | [9] 43.3 µM
inactive: [1] | [4] | [5] | [6] | [7] | [8]

ClC/C=C\CCl
inactive: [1] | [2] | [3] | [4] | [5] | [10] | [6] | [12] | [7] | [13] | [14] | [15] | [8] | Aromatase (Homo sapiens) | [9]

O=C1OC(=O)c2cccc3cccc1c23
active: [2] 15.5 µM | [3] 13.8 µM
inactive: [1] | [4] | [5] | [10] | [6] | [12] | [7] | [13] | [14] | [15] | [8] | Aromatase (Homo sapiens)

CCCCCCCOC(=O)c1ccc(O)cc1
active: [1] 49 µM | [2] 43.3 µM | [3] 54.5 µM and 48.6 µM | [10] 61.1 µM | [11] 61.1 µM | [12] 54.9 µM [inhibitor] | [13] 55 µM [inconclusive] and 54.9 µM [inconclusive] | [14] 15.4 µM and 19.3 µM | Aromatase (Homo sapiens) 43.3 µM
inactive: [4] | [5] | [6] | [7] | [8] | [9]

Cc1cc2c(C(C)C)c(O)c(O)c(C=O)c2c(O)c1-c1c(C)cc2c(C(C)C)c(O)c(O)c(C=O)c2c1O
active: [1] 9.52 µM | [2] 13.3 µM | [3] 11.9 µM | [4] 21.3 µM | [10] 9.44 µM | [11] 9.44 µM | [12] 9.52 µM [inconclusive] | [7] 21.3 µM | Aromatase (Homo sapiens) 21.1 µM | [9] 26.6 µM
inactive: [13]

Oc1c(Br)cc(Br)c2cccnc12
active: [2] 11.9 µM | [3] 13.3 µM | [10] 26.6 µM | [11] 16.8 µM
inactive: [1] | [4] | [5] | [13] | Aromatase (Homo sapiens) | [9]

CC(C)(C)CC(C)(C)c1ccccc1O
active: [1] 34.9 µM | [2] 24.5 µM | [3] 54.8 µM | [4] 39.1 µM | [10] 19.4 µM | [11] 21.8 µM | [7] 49.2 µM | [13] 22 µM [inconclusive] | [14] 1.38 µM | Aromatase (Homo sapiens) 48.8 µM | [9] 48.8 µM
inactive: [5]

CC(=O)Nc1ccc(O)cc1
inactive: [1] | [2] | [3] | [4] | [5] | [10] | [6] | [7] | [8] | Aromatase (Homo sapiens) | [9]

CCCCCCCC/C=C\CCCCCCCC(=O)N(C)CC(=O)O
inactive: [14] | [15] | [8]
active: [1] 49 µM | [19] 21.7 µM | [3] 27.3 µM | [10] 30.6 µM | [11] 61.1 µM
